Screening results from PubChem.
Only some compounds are listed: those with a hit (about 7.8% of all), similar ones and a draw of the others.
FLuc inh = blocks Photinus pyralis firefly luciferase activity; P08659; 2.2% of 72,000 active; purified firefly luciferase, luminescence, 8 min; Potency, µM (doses to about 57.1 µM), hits mostly inhibitors; also: nearly all actives have a fitted effect of over 40% in size
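Substrate buffer containing 10 uM ATP (pH 7.2 imidazole, Mg2+, KCl, detergent, BSA) is dispensed, compound pinned in, then luciferase/luciferin detector mix added. After 8 min at ambient temperature, light output is measured.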
PK Bst = pyruvate kinase (B. stearothermophilus) modulation; purified pyruvate kinase, luminescence ATP production; ribose 5-phosphate activator present at AC10; Potency, µM; 1.2% of 51,000 active; in the data active = potency below about 11 µM; inconclusive = mostly about 12 µM to 25 µM;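 the screen sought inhibitors and activators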
Tau fil binding = tau filament binding | recombinant tau filaments, thioflavin S fluorescence, 15 h; filaments grown with octadecylsulfate alongside compound | Potency, µM (top dose mostly 57.1 µM) | 2% of 71,000 active;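 also: actives lower thioflavin S fluorescence by blocking filaments or displacing dye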
Target sequence (P10636 whole entry, looked up): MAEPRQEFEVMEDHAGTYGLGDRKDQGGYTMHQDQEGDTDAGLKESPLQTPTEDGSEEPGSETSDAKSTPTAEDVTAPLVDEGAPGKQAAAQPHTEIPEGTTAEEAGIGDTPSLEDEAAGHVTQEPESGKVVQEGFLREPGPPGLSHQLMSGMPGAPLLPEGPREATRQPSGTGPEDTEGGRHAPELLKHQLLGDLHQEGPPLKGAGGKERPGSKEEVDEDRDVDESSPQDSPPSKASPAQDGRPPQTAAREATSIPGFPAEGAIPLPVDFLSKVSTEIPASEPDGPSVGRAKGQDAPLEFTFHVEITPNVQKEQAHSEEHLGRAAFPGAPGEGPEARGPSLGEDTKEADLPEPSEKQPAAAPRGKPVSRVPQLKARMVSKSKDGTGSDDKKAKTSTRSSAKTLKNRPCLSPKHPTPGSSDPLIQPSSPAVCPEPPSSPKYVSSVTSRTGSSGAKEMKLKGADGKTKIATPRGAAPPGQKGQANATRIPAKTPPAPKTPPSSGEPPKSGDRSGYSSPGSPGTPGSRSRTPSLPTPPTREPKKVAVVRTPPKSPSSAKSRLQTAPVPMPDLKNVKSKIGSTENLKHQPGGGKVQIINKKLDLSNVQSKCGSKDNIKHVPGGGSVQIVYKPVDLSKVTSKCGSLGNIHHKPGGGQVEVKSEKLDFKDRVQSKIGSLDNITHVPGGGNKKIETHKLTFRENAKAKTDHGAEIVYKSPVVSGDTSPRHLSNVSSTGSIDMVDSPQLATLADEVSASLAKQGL
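Tau 2 uM in ThS buffer dispensed; compound added; 60 uM ODS added (finals 1 uM tau, 30 uM ODS); 15 h 37 C; fluor ex450/em510.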
TSHR agonist = agonists of human thyroid stimulating hormone receptor; HEK293-CNG-TSHR cells (CNG channel as cAMP sensor), membrane potential dye, cAMP; Potency, µM (highest dose often 57.1 µM), most hits filed as activators; 0.48% of 73,000 active; active = well fitted activation curve with a large enough effect in the main read-out, with a control signal flat, not every such curve was filed as active; inconclusive = small, poorly fitted or top-dose-only effect, or a change in a side signal; inactive = no such curve, though single readings can be large or run the other way; reference of the percent scale not stated here;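 also: the control signal comes from parental cells without the receptor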
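HEK 293 cells stably expressing TSHR and a modified CNG channel, with CNG-only parental cells as counterscreen, were preloaded 60 min at room temperature with membrane potential dye containing 100 uM RO 20-1724. Compound exposure was 30 min, and depolarization was read as fluorescence at 590 nm.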
HEK293 cAMP ctrl = raises cAMP in parental HEK293 cells, TSHR agonist counter-screen | parental HEK293 CNG cAMP sensor, membrane potential fluorescence | Potency, µM (titrated, usually from 57.1 µM), actives largely listed as activators | 2.5% of 73,000 active; also: nearly all actives have a fitted effect of over 55% in size
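Parental HEK 293 cells stably expressing a cAMP-gated CNG channel were loaded with membrane potential dye containing 100 uM RO 20-1724 for 60 min. Compound added for 30 min; depolarization read as fluorescence intensity at 590 nm.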
ALOX15 inhib = 15-hLO (ALOX15) enzyme inhibition | P16050 | purified 15hLO-1, xylenol orange hydroperoxide absorbance | Potency, µM (top dose mostly 57.1 µM), hits mostly inhibitors | 1.4% of 74,000 active | AID 887; also: nearly all actives have a fitted effect of over 55% in size
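Readout: Fe(III)-xylenol orange absorbance, 573-to-405 nm ratio as reaction progress. Enzyme 40 nM purified human 15hLO-1, substrate 50 uM arachidonic acid, 6 min RT after 15 min compound preincubation; Hepes pH 7.5 buffer with Triton X-100.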
A number is an active result; – = inactive; ? = inconclusive; · = no result given; [ ] = remark or other dose. Unless noted, calls follow the shape of the dose curve; as a rule, active = well fitted curve in the direction sought with a large enough effect; inconclusive = small, poorly fitted or top-dose-only effect, or another doubt; inactive = no such curve, though single readings can be large; an effect the other way counts as inactive or inconclusive.

SMILES	FLuc inh	PK Bst	Tau fil binding	TSHR agonist	HEK293 cAMP ctrl	ALOX15 inhib
COC(=O)C1(Cc2ccccc2)C2c3cc(C(=O)N4CCCC4)n(Cc4ccc(OC(F)(F)F)cc4)c3CC2CN1C(=O)c1ccccc1 (stereo not drawn)	·	·	–	?	1.3µM	·
Cc1ccc(CNC(=O)Nc2cccs2)cc1	·	·	·	–	–	?
CN(C)CC(=O)N1c2ccccc2CCc2ccc(NC(=O)c3ccc(N)cc3)cc21	–	–	15.8µM	–[11.4 µM]	–	–
CNc1ccc(O)cc1	·	·	20µM	–	–	?
CC(C)c1ccc(NC(=O)C2CC(=O)N=C(N)S2)cc1 (stereo not drawn)	–	–	–	–	–	25µM
O=C(NCc1ccco1)c1cc2c(s1)CCCCC2	?	·	–	–	–	–
O=C(O)CCC(=O)N1CCN(c2cccc(Cl)c2)CC1	–	–	–	–	–	–
CCOC(=O)c1cc(-c2cccs2)nc2onc(C)c12	–	–	–	–	–	–
CCOC(=O)c1cnn(-c2nc(C)cc(C)n2)c1N	–	–	–	?	?	–
O=C(Nc1ccc2c(c1)OCO2)C1CCCN1C(=O)OCc1ccccc1 (stereo not drawn)	–	·	–[11.4 µM]	?	?	–[11.4 µM]
COc1ccc(S(=O)(=O)c2c(N)n(Cc3ccco3)c3nc4ccccc4nc23)cc1	–	–	–	–	–	20µM
CCc1cccc(Nc2cc(C)nc3nc(C)nn23)c1	–	·	–	–	–	–
COc1ccc(-c2cc(OC)c3c(C)oc(C)c3c(=O)c2)cc1OC	–	–	25µM	?	?	–
C=C(C)C1CCC(C)=C1COC(=O)Nc1ccccc1 (stereo not drawn)	·	·	·	·	–	6.3µM
O=C(CSc1nc(-c2ccco2)cc(C(F)(F)F)n1)Nc1ccc2c(c1)OCO2	–	–	–	?	?	–
Cc1ccc(NC(=O)c2ccc3ccccc3n2)nc1	6.3µM	6.9	–	–	–	–
O=S(=O)(C[C@H](O)C(Cl)(Cl)Cl)NNc1ccccc1	–[11.4 µM]	·	–[11.4 µM]	–[11.4 µM]	–[11.4 µM]	–[11.4 µM]
CC(=O)OC/C=C(\C)CC/C=C(\C)CC/C=C(\C)CC/C=C(\C)CC/C=C(\C)CC/C=C(\C)CC/C=C(\C)CC/C=C(\C)CCC=C(C)C	·	·	·	·	·	–
CCN(CC)CCCn1c(-c2ccccc2)nc2c(NCCOC)nc(C)nc21	·	·	–	–	–	–
Cc1ccc(S(=O)(=O)N2CCOCC2)cc1C(=O)Nc1nc(-c2cccnc2)cs1	–	8.6	–	–	–	–
CC1(C)CC2CC(C)(CN2C(=O)COC(=O)c2ccc(Cl)cc2N)C1 (stereo not drawn)	–	–	–	?	25µM	–
Cc1cc(C(=O)COC(=O)c2n[nH]c3ccccc23)c(C)n1C	13µM	?	–	–	–	–
CCN1CCC(O)([C@H](C(=O)O)c2ccccc2)CC1	–[11.4 µM]	·	–[11.4 µM]	–[11.4 µM]	–[11.4 µM]	–[11.4 µM]
CCOC(=O)c1oc2ccccc2c1CSc1nnnn1-c1ccc(C)cc1	–	–	–	?	7.9µM	1µM
COc1ccc2c(c1)c1nc(SCC(C)C)n(CCO)c(=O)c1n2C	–	·	–	–	–	–
SMILES	FLuc inh	PK Bst	Tau fil binding	TSHR agonist	HEK293 cAMP ctrl	ALOX15 inhib
C=CCn1c(SCC(=O)NCc2ccc3c(c2)OCO3)nnc1C1CCCCC1	–	–	–	?	25.1µM	–
COC(=O)CC1C(C)(C)C(OC(C)=O)C2CC3C4CC(=O)OC(c5ccoc5)[C@]4(C)CCC3[C@@]1(C)C2=O (stereo partly drawn)	·	·	·	·	·	–
O=C(CSc1nc2ccccc2c(=O)n1Cc1ccco1)c1ccc(F)cc1	–	–	–	?	25.1µM	–
COc1ncc2nc(-c3cn(C)c4ccccc34)c(=O)n(C[C@H]3CCCO3)c2n1	–[11.4 µM]	·	–	–	–	–
CC(C)C(OC(=O)c1cc2sccc2n1C)C(=O)NCC1CCCO1 (stereo not drawn)	–	–	–	?	2µM	–
N[C@@H](Cc1c[nH]c2ccccc12)C(=O)NCC(=O)O	–[11.4 µM]	·	?	–	–	·
CC(=O)c1ccc(-n2nnnc2SCC(=O)N2CCc3ccccc3C2)cc1	–	–	–	–	–	–
CSc1nnc2c3ccccc3n(CCc3ccccc3)c2n1	–	·	–[11.4 µM]	?	4µM	–[11.4 µM]
O=C(O)CCCC(=O)NCCCc1ccccc1	–	·	–[11.4 µM]	–[11.4 µM]	–[11.4 µM]	–[11.4 µM]
Cc1ccc(Nc2nc(N3CCOCC3)c3ccccc3n2)cc1	–	·	?	–	–	?
c1cn(-c2ncnc3ccc(-c4ccoc4)cc23)cn1	–[2.29 µM]	·	–	–	–	–
COc1ccc(C(C)=O)cc1COC(=O)c1cc(C)oc1C	–	–	–	?	25µM	–
CCN(CC)C(c1ccc(F)cc1)c1nnnn1C1CCCCC1 (stereo not drawn)	–	–	–	–	–	–
CCOC(=O)C[C@@H](C(=O)OCC)[C@@H]1CCCCC1=O	–[11.4 µM]	·	·	–[11.4 µM]	–[11.4 µM]	–[11.4 µM]
COC(=O)[C@@]1(Cc2ccc(OC)cc2)[C@H]2c3cc(C(=O)N4CCCC4)n(Cc4ccc(OC)c(OC)c4)c3C[C@H]2CN1C(=O)c1ccccc1	·	·	–	?	5.01µM	·
O=C(c1cccs1)N1CCn2c1nc1ccccc12	16µM	–	–	–	–	–
CO/N=C(/C)CCC(=O)OC[C@@H]1O[C@H](c2ccccc2)C=C[C@@H]1Oc1ccc(OC)cc1	–[11.4 µM]	·	·	?	?	–[11.4 µM]
COc1cc(OC)cc(-c2nnc(SCC(=O)Nc3cc(C)on3)o2)c1	–	–	–	–	–	–
COc1ccc(COC(=O)c2ccc(N3CCCC3=O)cc2)cc1F	–	–	–	?	?	–
COc1cc(-c2cc(OC)c3c(C)oc(C)c3c(=O)c2)ccc1O	–	–	–	–	–	25µM
O=C(CSc1nc2c(cnn2-c2ccc(F)cc2)c(=O)[nH]1)N1CCCc2ccccc21	–	–	–	?	25.1µM	–
Clc1cc(Cl)c(Cl)c(Cl)c1Cl	·	·	–	–	–	–
COc1ccc(CCCc2nnc(SCC(=O)Nc3ncc(C)s3)o2)cc1	16µM	–	–	·	–	–
CS(=O)(=O)Nc1cccc(-c2nc(-n3ccnc3)c3ccccc3n2)c1	–[2.29 µM]	·	–	?	?	–
Cc1cccc(OCc2nnc(SCc3cc(=O)n4cc(Br)ccc4n3)o2)c1	–	–	–	?	13µM	–
SMILES	FLuc inh	PK Bst	Tau fil binding	TSHR agonist	HEK293 cAMP ctrl	ALOX15 inhib
CCCC(C(=O)NCc1ccco1)N(C(=O)CNS(=O)(=O)c1ccc(Cl)cc1)C1CCCC1 (stereo not drawn)	–	–	–	–	–	25.1µM
O=C1N=c2ccccc2=C1c1sc(=S)n(CC2CCCO2)c1O (stereo not drawn)	–	·	–	–	–	–
CC1(C)O[C@@H]2C[C@H]3[C@H]4C[C@H](F)C5=CC(=O)C=C[C@@]5(C)[C@@H]4[C@H](O)C[C@]3(C)[C@]2(C(=O)CO)O1	–	·	–	–	–	–
COc1ccc(Nc2ccnc3ccccc23)cc1	–	–	7.9µM	–[11.4 µM]	–	–
O=C(COC(=O)c1ccccc1F)c1ccc(-n2nncc2-c2ccco2)cc1	–	–	–	?	25µM	–
CCOc1cccc2cc(-c3cn4cc(C)ccc4n3)c(=O)oc12	0.16µM	1.2	–	–	–	–
CC(Sc1ncc(C#N)c(N)n1)C(=O)Nc1ccccc1 (stereo not drawn)	–	–	–	?	32µM	–
CC(C)CC(OC(=O)c1cccs1)C(=O)NCC1CCCO1 (stereo not drawn)	–	–	–	–	–	–
Cc1ccnc(NS(=O)(=O)c2ccc(N=[N+]=[N-])cc2)n1	–[11.4 µM]	·	–[11.4 µM]	–[11.4 µM]	–[11.4 µM]	–[11.4 µM]
C=C1C(=O)C=C2CN(C(=O)c3ccccc3)[C@@](Cc3ccc(OC)cc3)(C(=O)OC)[C@@H]12	·	·	–	?	?	·
